Compound activity as filed in PubChem BioAssay.
Hits are enriched below; roughly 12% of the tested compounds scored in any of these assays.
JMJD2A Tudor – qHTS Assay for Inhibitors of JMJD2A-Tudor Domain; AlphaScreen JMJD2A-Tudor / H3K4me3 peptide binding; Potency, µM (series often up to 114 µM), for the others: top-dose activity change, negative = inhibition, hits mostly inhibitors; 4.4% of 390,000 active; note: % is set by controls: 0 for no effect and ±100 for the full control effect; nearly all actives have a fitted effect of over 50% in size
Target sequence (O75164 whole entry, looked up, the tested form may be a part): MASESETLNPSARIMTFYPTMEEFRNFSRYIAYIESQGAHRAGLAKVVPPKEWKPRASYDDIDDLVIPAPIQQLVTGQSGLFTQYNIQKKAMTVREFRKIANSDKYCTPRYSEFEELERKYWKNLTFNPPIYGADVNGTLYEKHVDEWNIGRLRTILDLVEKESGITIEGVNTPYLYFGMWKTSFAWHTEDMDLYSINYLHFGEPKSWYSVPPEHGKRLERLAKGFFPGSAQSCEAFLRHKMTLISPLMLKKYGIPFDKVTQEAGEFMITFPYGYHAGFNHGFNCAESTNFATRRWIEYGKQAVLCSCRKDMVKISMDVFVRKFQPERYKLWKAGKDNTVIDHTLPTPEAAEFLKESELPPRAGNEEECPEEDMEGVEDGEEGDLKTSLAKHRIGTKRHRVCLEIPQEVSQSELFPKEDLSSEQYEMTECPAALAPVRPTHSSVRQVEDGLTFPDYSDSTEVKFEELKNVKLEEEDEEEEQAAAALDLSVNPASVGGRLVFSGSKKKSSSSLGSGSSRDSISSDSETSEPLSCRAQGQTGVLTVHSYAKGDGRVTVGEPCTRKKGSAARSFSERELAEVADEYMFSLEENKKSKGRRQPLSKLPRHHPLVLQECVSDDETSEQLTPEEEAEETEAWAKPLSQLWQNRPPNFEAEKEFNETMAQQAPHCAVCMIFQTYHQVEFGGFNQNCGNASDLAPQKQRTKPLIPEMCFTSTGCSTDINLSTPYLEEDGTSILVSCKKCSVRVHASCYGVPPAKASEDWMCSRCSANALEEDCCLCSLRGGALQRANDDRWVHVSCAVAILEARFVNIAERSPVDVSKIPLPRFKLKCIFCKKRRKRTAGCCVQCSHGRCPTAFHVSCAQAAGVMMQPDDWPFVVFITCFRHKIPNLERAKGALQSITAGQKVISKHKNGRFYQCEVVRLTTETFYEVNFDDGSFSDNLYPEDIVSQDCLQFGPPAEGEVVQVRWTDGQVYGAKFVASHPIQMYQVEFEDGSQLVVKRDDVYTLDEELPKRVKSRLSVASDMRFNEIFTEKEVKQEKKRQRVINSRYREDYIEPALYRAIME
BAZ2B inh – qHTS Assay for Inhibitors of BAZ2B; AlphaScreen BAZ2B-H3K14Ac peptide displacement; Potency, µM (series often up to 114 µM), for the others: at the highest dose activity change, negative = inhibition, actives largely listed as inhibitors; 4.4% of 360,000 active; AID 504333, 2011; note: % is set by controls: 0 for no effect and ±100 for the full control effect; nearly all actives have a fitted effect of over 60% in size
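Compounds, titrated to a top concentration of 110 uM, were incubated 30 min at room temperature with preformed BAZ2B/acetyl-K14 H3 peptide complex (50 nM each). Proximity signal was measured by AlphaScreen after 20 min with beads.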
G9a block – qHTS Assay for Inhibitors of Histone Lysine Methyltransferase G9a; 8.8% of 350,000 active; Histone-lysine N-methyltransferase EHMT2 (Homo sapiens), Q96KQ7; G9a H3K9 monomethylation, AlphaScreen, 2 h; Potency, µM (top dose mostly 102 µM), for the others: at the highest dose activity, negative = inhibition, most hits filed as inhibitors; AID 504332, 2011; note: % is set by controls: 0 for no effect and ±100 for the full control effect; nearly all actives have a fitted effect of over 75% in size
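Step 1: enzyme (final 20 nM) with compound, 15 min RT. Step 2: substrate peptide 500 nM and SAM 20 uM, 2 h RT. Step 3: anti-H3K9me1 antibody and AlphaScreen beads, 10 min, then plate read.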
Sfp inh – qHTS Assay for Inhibitors of Bacillus subtilis Sfp phosphopantetheinyl transferase (PPTase); Biochemical Sfp PPTase activity, qHTS; 4'-phosphopantetheinyl transferase ffp (Bacillus subtilis), Q9F4F7; Potency, µM, for the others: largest response in the series, negative = inhibition, usual class: inhibitors; AID 1490, 2009; 3.5% of 310,000 active;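 note: the enzyme is Sfp with the accession as filed and its product quenches rhodamine fluorescence; 0% = enzyme reaction without inhibitor and -100% = no enzyme wells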
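Reaction rates are the 30-min fluorescence difference (ex 525, em 598 nm) in wells containing 15 nM Sfp, 5 uM rhodamine-CoA and 12.5 uM BHQ-2-YbbR at pH 7.6 with 10 mM MgCl2.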
HP1b chromo inh – HTS for Inhibitors of HP1-beta Chromodomain Interactions with Methylated Histone Tails. AlphaScreen HP1-beta / biotin-H3K9me3 peptide binding. Potency, µM (doses to about 114 µM), for inactives: at the top dose activity change, negative = inhibition, usual class: inhibitors. Chromobox protein homolog 1 (Homo sapiens), P83916. 0.56% of 390,000 active. AID 540317, 2011; note: nearly all actives have a fitted effect of over 70% in size
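HP1-beta protein (50 nM final) preincubated 30 min at room temperature with biotinylated H3(1-18)K9me3 peptide (50 nM) in PBS pH 7.4, 0.01% Tween-20, then compound added for 30 min. AlphaScreen streptavidin donor/nickel chelate acceptor beads (10 ug/mL final), 30 min dark, luminescence read.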
* marks the source's active call; other numbers are inactive results; ? = inconclusive; / = no result shown; [ ] = dose if it differs, or a comment. Calls come from the whole dose curve; as a rule, active = well fitted curve in the direction sought with a large enough effect; inconclusive = small, poorly fitted or top-dose-only effect, or another doubt; inactive = no such curve, though single readings can be large; an effect the other way counts as inactive or inconclusive. Potency is the fitted concentration of half-maximal effect.

SMILES	JMJD2A Tudor	BAZ2B inh	G9a block	Sfp inh	HP1b chromo inh
CCCC(=O)OCC(=O)Nc1ccc(OC(F)F)cc1	-29%	12%	-3%	4%	15%
COc1ccc(-c2csc3nc(-c4ccc(F)cc4)oc(=O)c23)cc1OC	-11%	1%	2%[59 µM]	/	12%
COc1ccc(N2CCN(C(c3ccccc3F)c3sc4nc(-c5ccco5)nn4c3O)CC2)cc1 (stereo not given)	?	40µM*	?	/	?
C#CCOCCOCCOCCNc1nc(N2CCN(C(=O)[C@H]([C@@H](C)CC)n3cc([C@@H](N)Cc4ccc(O)cc4)nn3)CC2)nc(N2CCN(C(=O)[C@H](Cc3cc4ccccc4[nH]3)n3cc([C@@H](N)CC(C)C)nn3)CC2)n1	40µM*	56µM*	-38%[2.33 µM]	/	-7%
Cc1ccc(CN2CCCn3nc(C(=O)NC(C)C)cc3C2=O)cc1	-8%	-34%	-11%[59 µM]	/	3%
Nc1c(C(=O)O)ccc2c1C(=O)c1ccccc1C2=O	?	35µM*	35µM*	5%	?
O=C(Oc1ccccc1O)c1cccc2ccccc12	/	-17%	45µM*	0%	/
Cc1nc(CN2CCCCC2)c(O)c(=O)[nH]1	25µM*	/	/	/	-16%
Cc1ccc(S(=O)(=O)NNC(=O)c2cccc(O)c2)cc1	-18%	0%	-1%	4%	38%
N#Cc1c(SCC(=O)Nc2cccc(F)c2)sc2c(O)cc(=O)[nH]c12	-18%	-34%	?	56µM*	14%
CC(C)c1ccc(NC(=O)C(c2ccccc2)N(Cc2ccco2)C(=O)CC2NC(=O)NC2=O)cc1 (stereo not given)	-34%	?	14µM*	-9%	-8%
CCN(CC)C(=O)C1CCCN(Cc2ccc(N(C)C)cc2)C1 (stereo not given)	45µM*	32µM*	14µM*	-12%	?
Cc1ccc(NC(=O)CCC(=O)c2cccs2)cc1	-4%	3%	21%[12.7 µM]	14%	16%
CCN1C/C(=C/c2cccc([N+](=O)[O-])c2)C(=O)/C(=C/c2cccc([N+](=O)[O-])c2)C1	-18%	?	-23%	-22%	-11%
O=C1CCCC(=O)N1c1ccc(O)cc1	-13%	-21%	25%	25%	6%
CN(C)c1ccc(C2Nc3cccc4cccc(c34)N2)cc1	?	?	40µM*	-25%	?
c1cc2c3c(cccc3c1)-c1cnccc1-2	41%	/	/	/	73%
CC(C)(C)c1ccc(O)c(N=Cc2cc3c(cc2[N+](=O)[O-])OCO3)c1	?	50µM*	6%[0.501 µM]	-24%	?
O=C(O)c1ccc(Nc2nc3ccccc3nc2NS(=O)(=O)c2cccs2)cc1	-23%	-10%[57.1 µM]	50µM*	28%	53%
O=C1c2cccc3cccc(c23)C(=O)C1(O)O	45µM*	/	/	/	-24%
COc1ccc(C)c2sc(N(CCCN(C)C)C(=O)c3ccc(S(=O)(=O)N4CCc5ccccc5C4)cc3)nc12	-35%	/	/	/	?
COC(=O)CN1C(=O)S/C(=C/c2ccc(N3CCCCC3)o2)C1=O	35µM*	45µM*	27%[0.501 µM]	7.1µM*	?
COc1ccc(-n2c(Cc3cccn3C)nnc2SCC(=O)NCc2ccco2)cc1	?	?	?	-18%	?
Cc1ccc(NC(=O)c2ccc(CN3CC(=O)N4CCCCC4C3=O)cc2)cc1C (stereo not given)	-10%	-25%	-18%[59 µM]	/	17%
Cc1cc(C)n2ncc(C(=O)Nc3ccccc3)c2n1	-14%	/	/	/	/
SMILES	JMJD2A Tudor	BAZ2B inh	G9a block	Sfp inh	HP1b chromo inh
N#Cc1c(-c2ccccc2)cc(C2CC2)nc1SCC(=O)c1cccs1	-1%	4%	50%	3%	44%
COc1cc(CN2CCC(n3nccc3NC(=O)c3ccc4c(c3)OCO4)CC2)ccc1O	-11%	-16%	?	12%	12%
Cc1ccc2nc(N3C(=O)C(O)=C(C(=O)c4ccco4)C3c3ccc(C)o3)sc2c1 (stereo not given)	10µM*	50µM*	40µM*	?	-8%[57 µM]
CCCn1c(-c2ccc(F)cc2)n[nH]c1=S	5.6µM*	17%	22µM*	-4%	15%
COc1ccc2[nH]c(=O)c(CN(Cc3nnnn3Cc3ccco3)C3CCCCC3)cc2c1	?	50µM*	40µM*	8.9µM*	-26%
Cc1ccc(C(=O)NC(Cc2ccccc2C(F)(F)F)C(=O)O)cc1 (stereo not given)	-22%	/	/	/	31%
COc1cccc([C@H]2Oc3ccc(OC)cc3/C(=N\O[C@@H]3O[C@H](COC(C)=O)[C@H](OC(C)=O)[C@H](OC(C)=O)[C@H]3OC(C)=O)[C@@H]2O)c1	/	/	/	17%	/
Cn1cccc1/C=N/NC(N)=S	-17%	?	?	56µM*	21%
CCCS(=O)(=O)c1nc(S(=O)(=O)c2ccc(C)cc2)c(N2CCc3ccccc3C2)s1	-10%	24%	35µM*	-9%	28%
CCN1CCSc2ccc(C(=O)NCc3ccccc3F)cc21	?	3%	/	-27%	-4%
O=C1CSC(=S)N1/N=C/c1cc(Br)c(O)c(Br)c1	16µM*	35µM*	40µM*	?	-36%[57 µM]
Cc1ccccc1C(=O)OCc1cc(=O)n2nc(-c3cccs3)sc2n1	-30%	-13%	19%[59 µM]	/	-6%
COc1cc(NC(=S)NCCN2CCOCC2)cc(OC)c1OC	10%	-2%	4%	-5%	50%
CCN(CC)c1nc(-c2nn[nH]n2)nc(N(CC)CC)n1	89µM*	4%	?	15%	23%
N#Cc1c(C(F)(F)F)cc(-c2cccs2)nc1SCC(=O)Nc1cccc(C(F)(F)F)c1	-1%	1%	10%[59 µM]	/	28%
Cc1cc(C)c2c(=O)cc(C(=O)Nc3ccc(S(=O)(=O)Nc4onc(C)c4C)cc3)oc2c1	-35%	?	-40%[59 µM]	/	-5%
COc1ccccc1NS(=O)(=O)c1ccc(C)c(C(=O)NCCCN2CCCC2=O)c1	-5%	-3%	-3%	/	8%
COc1ccccc1C(=O)COC(=O)CNC(=O)c1ccc(Br)o1	-14%	1%	50µM*	/	50%
CC(C)(C)n1cnc2cc(NCc3ccccc3O)ccc21	-35%	?	-7%	-2%	-12%
CCOC(=O)c1cnc2ccc(OCC)cc2c1NCc1ccccc1	157%	141%	101%[59 µM]	32µM*	308%
O=c1ccc2c(-c3ccccc3)c3ccc(O)cc3oc-2c1	-29%	15%	74%	32µM*	?
CNC(=S)N(Cc1ccco1)Cc1cc2cc3c(cc2[nH]c1=O)OCCO3	-28%	-26%	79µM*	28µM*	-10%
Cc1cccc(C(=O)NCC(=O)OCCOc2ccccc2Cl)c1	3%	4%	14%[2.33 µM]	/	45%
